What all share (settings): mRNA level, 48 h; actives raise or lower the signal
Read-out in test [1]: Cytochrome P450 (CYP24A1), CYP24A1 (gene 1591)
The experiment in a line: LTEA_HepaRG_CYP24A1: Life Technologies and Expression Analysis (LTEA) Assay for Cytochrome P450 (CYP24A1) using HepaRG (AID 2283478). A digest of the protocol: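 qRT-PCR read-out: CYP24A1 transcript levels normalized to three housekeeping genes, bidirectional curve fits against 0.5% DMSO baseline. Human HepaRG cells treated 48 h with chemicals at eight concentrations from 100 uM in half-log steps.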

Read-out in test [2]: Cytochrome P450 (CYP1A2), CYP1A2 (gene 1544)
Kind of test: LTEA_HepaRG_CYP1A2: Life Technologies and Expression Analysis (LTEA) Assay for Cytochrome P450 (CYP1A2) using HepaRG (AID 2283479). A digest of the protocol:
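HepaRG, 48 h exposure, top 100 uM, half-log 8-pt, 0.5% DMSO vehicle, duplicates. Readout: TaqMan qRT-PCR of CYP1A2 mRNA, housekeeping-normalized (ACTB/GAPDH/POLR2A). Gain/loss fit relative to DMSO baseline.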

Read-out in test [3]: cysteine-aspartic acid protease (CASP8), CASP8 (gene 841)
The experiment in a line: LTEA_HepaRG_CASP8: Life Technologies and Expression Analysis (LTEA) Assay for cysteine-aspartic acid protease (CASP8) using HepaRG (AID 2283480). A digest of the protocol:
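qRT-PCR readout of CASP8 mRNA, normalized to three housekeeping genes, after 48 h chemical exposure of HepaRG cells; 8-point half-log series, top 100 uM, 0.5% DMSO vehicle. Bidirectional curve fitting against DMSO baseline.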

Read-out in test [4]: Cytochrome P450 (CYP2B6), CYP2B6 (gene 1555)
The experiment in a line: LTEA_HepaRG_CYP2B6: Life Technologies and Expression Analysis (LTEA) Assay for Cytochrome P450 (CYP2B6) using HepaRG (AID 2283481). A digest of the protocol:
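Read-out is CYP2B6 mRNA by TaqMan qRT-PCR, normalized to three housekeeping genes and fitted bidirectionally against 0.5% DMSO baseline. Human HepaRG cells received test chemicals for 48 h, top concentration 100 uM, half-log dilutions.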

Read-out in test [5]: CYP2C8 (gene 1558)
Kind of test: LTEA_HepaRG_CYP2C8: Life Technologies and Expression Analysis (LTEA) Assay for CYP2C8 using HepaRG (AID 2283483). In a few lines:
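HepaRG (human liver line), 48 h chemical exposure, 8-pt half-log series from 100 uM, 0.5% DMSO vehicle. Readout: CYP2C8 transcript by qRT-PCR, housekeeping-normalized. Bidirectional fit vs DMSO baseline.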

Read-out in test [6]: CYP2C9 (gene 1559)
The experiment in a line: LTEA_HepaRG_CYP2C9: Life Technologies and Expression Analysis (LTEA) Assay for CYP2C9 using HepaRG (AID 2283484). A digest of the protocol: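 HepaRG, 48 h dosing, 8-pt half-log series, top 100 uM, 0.5% DMSO vehicle. Read-out: CYP2C9 transcript by TaqMan qRT-PCR, housekeeping-normalized (ACTB/GAPDH/POLR2A). Gain or loss fitted vs DMSO baseline.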

Read-out in test [7]: CYP2E1 (gene 1571)
The experiment in a line: LTEA_HepaRG_CYP2E1: Life Technologies and Expression Analysis (LTEA) Assay for CYP2E1 using HepaRG (AID 2283485). In a few lines:
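Readout is qRT-PCR of CYP2E1 mRNA, normalized to three housekeeping genes and fitted bidirectionally against 0.5% DMSO. HepaRG cells were dosed 48 h at eight concentrations, highest 100 uM with half-log dilutions.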

Read-out in test [8]: DNA damage-inducible transcript 3 (DDIT3), DDIT3 (gene 1649)
Kind of test: LTEA_HepaRG_DDIT3: Life Technologies and Expression Analysis (LTEA) Assay for DNA damage-inducible transcript 3 (DDIT3) using HepaRG (AID 2283488). A digest of the protocol: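 Cells are human HepaRG liver cells treated for 48 h with eight half-log concentrations up to 100 uM in 0.5% DMSO. Transcript levels come from qRT-PCR normalized to three housekeeping genes, with activity fitted in both directions relative to vehicle.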

Read-out in test [9]: Early growth response protein 1 (EGR1) transcription factor, EGR1 (gene 1958)
The experiment in a line: LTEA_HepaRG_EGR1: Life Technologies and Expression Analysis (LTEA) Assay for Early growth response protein 1 (EGR1) transcription factor using HepaRG (AID 2283490). A digest of the protocol:
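HepaRG, 48 h exposure, 8-pt half-log series from 100 uM, 0.5% DMSO vehicle; EGR1 transcript by TaqMan qRT-PCR (Fluidigm array), housekeeping-normalized; bidirectional fit relative to DMSO baseline.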

Read-out in test [10]: Ezrin (EZR), EZR (gene 7430)
The experiment in a line: LTEA_HepaRG_EZR: Life Technologies and Expression Analysis (LTEA) Assay for Ezrin (EZR) using HepaRG (AID 2283491). In a few lines:
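Read-out is EZR transcript level by qRT-PCR, normalized to three housekeeping genes and fitted bidirectionally against the DMSO control. Human HepaRG cells received test chemicals for 48 h at eight half-log concentrations up to 100 uM in 0.5% DMSO.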

Read-out in test [11]: CYP3A5 (gene 1577)
Kind of test: LTEA_HepaRG_CYP3A5: Life Technologies and Expression Analysis (LTEA) Assay for CYP3A5 using HepaRG (AID 2283493). A digest of the protocol:
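Human HepaRG hepatic cells receive 48 h chemical treatment at eight concentrations (half-log steps from 100 uM) in 0.5% DMSO. Expression of CYP3A5 is quantified by Fluidigm qRT-PCR and normalized to three reference genes.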

Read-out in test [12]: Fatty Acid-Binding Protein 1 (FABP1), FABP1 (gene 2168)
The experiment in a line: LTEA_HepaRG_FABP1: Life Technologies and Expression Analysis (LTEA) Assay for Fatty Acid-Binding Protein 1 (FABP1) using HepaRG (AID 2283494). In a few lines:
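qRT-PCR readout of FABP1 transcript (normalized to three housekeeping genes) after 48 h chemical exposure of HepaRG cells; eight concentrations, half-log steps, max 100 uM, 0.5% DMSO vehicle; gain or loss fitted relative to DMSO baseline.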

Read-out in test [13]: Cytochrome P450 7A1 (Homo sapiens) (UniProt P22680)
The experiment in a line: LTEA_HepaRG_CYP7A1: Life Technologies and Expression Analysis (LTEA) Assay for Cytochrome P450 7A1 (CYP7A1) using HepaRG (AID 2283496). In a few lines: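 HepaRG, 48 h exposure, 8-pt half-log series from 100 uM, 0.5% DMSO vehicle, duplicates. Readout: TaqMan qRT-PCR mRNA vs three housekeeping genes; bidirectional curve fit against DMSO baseline.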

Read-out in test [14]: Glutathione S-Transferase (GSTA2), GSTA2 (gene 2939)
The experiment in a line: LTEA_HepaRG_GSTA2: Life Technologies and Expression Analysis (LTEA) Assay for Glutathione S-Transferase (GSTA2) using HepaRG (AID 2283497). A digest of the protocol:
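qRT-PCR readout of GSTA2 transcript, normalized to three housekeeping genes, fitted bidirectionally against 0.5% DMSO baseline. Differentiated HepaRG cells received compound for 48 h at 8 concentrations (top 100 uM, half-log steps).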

Read-out in test [15]: Cytochrome P450 2C19 (Homo sapiens) (UniProt P33261)
The experiment in a line: LTEA_HepaRG_CYP2C19: Life Technologies and Expression Analysis (LTEA) Assay for CYP2C19 using HepaRG (AID 2283482). In a few lines: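 HepaRG, 48 h chemical exposure, 8-pt half-log series from 100 uM in 0.5% DMSO, duplicates. Readout: CYP2C19 mRNA by TaqMan qRT-PCR, housekeeping-normalized. Bidirectional fit vs DMSO baseline; phenobarbital 1mM as induction control.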

Read-out in test [16]: Pro-epidermal growth factor (Homo sapiens) (UniProt P01133)
The experiment in a line: LTEA_HepaRG_EGF: Life Technologies and Expression Analysis (LTEA) Assay for Epidermal growth factor (EGF) using HepaRG (AID 2283489). In a few lines:
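qRT-PCR readout of EGF transcript after 48 h chemical exposure of HepaRG cells; eight concentrations from 100 uM down in half-log steps, duplicate wells, 0.5% DMSO vehicle. Bidirectional curve fitting against DMSO baseline.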

Read-out in test [17]: CYP4A11 (gene 1579)
The experiment in a line: LTEA_HepaRG_CYP4A11: Life Technologies and Expression Analysis (LTEA) Assay for CYP4A11 using HepaRG (AID 2283486). In a few lines: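 CYP4A11 transcript levels were quantified by TaqMan qRT-PCR after HepaRG human liver cells were treated for 48 hours with test chemicals (top 100 uM, half-log dilutions, 0.5% DMSO). Gain or loss of signal was fitted relative to DMSO.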

Read-out in test [18]: Cytochrome P450 3A4 (Homo sapiens) (UniProt P08684)
Kind of test: LTEA_HepaRG_CYP3A4: Life Technologies and Expression Analysis (LTEA) Assay for CYP3A4 using HepaRG (AID 2283487). A digest of the protocol:
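HepaRG, 48 h exposure, 8-pt CRC from 100 uM (half-log), 0.5% DMSO, duplicates; serum-free induction medium. Readout: CYP3A4 mRNA, qRT-PCR, ACTB/GAPDH/POLR2A normalization. Bidirectional fit vs DMSO.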

Read-out in test [19]: Cytochrome P450 3A7 (Homo sapiens) (UniProt P24462)
Kind of test: LTEA_HepaRG_CYP3A7: Life Technologies and Expression Analysis (LTEA) Assay for CYP3A7 using HepaRG (AID 2283492). A digest of the protocol:
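CYP3A7 transcript levels were read by TaqMan qRT-PCR on Fluidigm arrays after 48 h chemical exposure of human HepaRG cells, with housekeeping-gene normalisation. Eight half-log concentrations up to 100 uM in 0.5% DMSO were tested in duplicate.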

Read-out in test [20]: Cytochrome P450 4A22 (Homo sapiens) (UniProt Q5TCH4)
Kind of test: LTEA_HepaRG_CYP4A22: Life Technologies and Expression Analysis (LTEA) Assay for Cytochrome P450 4A22 (CYP4A22) using HepaRG (AID 2283495). In a few lines:
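HepaRG, 48 h post-plating -> serum-free induction medium; dosed 48 h, duplicate, 8 conc. (100 uM top, half-log), 0.5% DMSO. Readout: CYP4A22 mRNA by qRT-PCR, ACTB/GAPDH/POLR2A normalization; gain/loss fit relative to DMSO.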

Activity calls are given as the source filed them. How the source made its calls: active means hit-call score of the fitted dose curve at least 0.9, where 1 is the maximum; inactive means score below 0.9.

Sequence of Cytochrome P450 2C19 (Homo sapiens) (P33261 whole entry, looked up): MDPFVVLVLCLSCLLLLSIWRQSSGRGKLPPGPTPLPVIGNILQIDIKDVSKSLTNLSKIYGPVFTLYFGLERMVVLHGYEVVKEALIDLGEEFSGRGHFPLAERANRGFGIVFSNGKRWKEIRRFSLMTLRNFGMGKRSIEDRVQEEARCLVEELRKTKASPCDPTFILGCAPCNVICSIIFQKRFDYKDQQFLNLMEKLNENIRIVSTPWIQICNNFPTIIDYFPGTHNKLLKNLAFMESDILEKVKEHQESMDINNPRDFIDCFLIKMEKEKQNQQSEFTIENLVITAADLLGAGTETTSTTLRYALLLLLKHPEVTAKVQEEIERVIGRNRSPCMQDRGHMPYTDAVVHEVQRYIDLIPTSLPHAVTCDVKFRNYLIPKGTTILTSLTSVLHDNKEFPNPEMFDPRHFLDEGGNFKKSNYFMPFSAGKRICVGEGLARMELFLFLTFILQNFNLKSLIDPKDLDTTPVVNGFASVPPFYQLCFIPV
Sequence of Cytochrome P450 3A7 (Homo sapiens) (P24462 whole entry, looked up): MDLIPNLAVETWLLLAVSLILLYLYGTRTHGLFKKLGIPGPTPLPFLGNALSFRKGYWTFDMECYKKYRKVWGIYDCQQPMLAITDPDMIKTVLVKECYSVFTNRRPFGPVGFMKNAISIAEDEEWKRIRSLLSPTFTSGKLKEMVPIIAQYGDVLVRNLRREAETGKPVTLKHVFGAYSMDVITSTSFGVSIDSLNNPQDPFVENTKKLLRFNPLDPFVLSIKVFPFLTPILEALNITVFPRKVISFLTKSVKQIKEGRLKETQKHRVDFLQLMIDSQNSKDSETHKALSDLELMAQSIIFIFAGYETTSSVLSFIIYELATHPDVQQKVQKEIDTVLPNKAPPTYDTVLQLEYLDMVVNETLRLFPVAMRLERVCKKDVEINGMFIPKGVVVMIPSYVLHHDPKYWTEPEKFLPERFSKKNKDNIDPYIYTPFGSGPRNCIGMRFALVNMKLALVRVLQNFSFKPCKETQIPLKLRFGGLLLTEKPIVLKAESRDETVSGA
Sequence of Cytochrome P450 3A4 (Homo sapiens) (P08684 whole entry, looked up): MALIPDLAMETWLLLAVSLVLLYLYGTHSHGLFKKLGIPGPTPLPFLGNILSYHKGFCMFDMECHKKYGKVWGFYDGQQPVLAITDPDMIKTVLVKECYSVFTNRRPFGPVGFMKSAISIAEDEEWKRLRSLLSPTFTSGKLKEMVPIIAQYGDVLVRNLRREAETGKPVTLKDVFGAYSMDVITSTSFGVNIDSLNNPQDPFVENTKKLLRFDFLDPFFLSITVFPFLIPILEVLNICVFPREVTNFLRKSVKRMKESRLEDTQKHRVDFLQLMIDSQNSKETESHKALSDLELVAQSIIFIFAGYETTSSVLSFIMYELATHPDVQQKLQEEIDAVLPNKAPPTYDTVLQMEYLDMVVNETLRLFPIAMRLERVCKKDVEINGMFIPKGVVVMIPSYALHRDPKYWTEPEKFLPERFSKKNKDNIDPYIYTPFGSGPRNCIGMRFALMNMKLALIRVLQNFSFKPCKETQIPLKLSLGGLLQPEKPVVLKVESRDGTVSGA

For the compound `Cc1c(C)c2c(c(C)c1O)CCC(C)(COc1ccc(CC3SC(=O)NC3=O)cc1)O2` (stereo not drawn), the result in [1], in test [3], in [5], in [6], in test [8] and in [10] was inactive. Also, in [12], the call was inactive. For the same compound, the AC50 (usually the concentration at which the activity in the assay is half-maximal) in test [2] was 15.8 µM (active); in [4], 26.4 µM (active); in test [7], 25.6 µM (active); in test [9], 88.3 µM (active); in test [11], 15.8 µM (active); in test [13] it was 92.7 µM (active). Moreover, in [14], the AC50 is 23.2 µM (active).
In the case of `CN(C)C(=O)NC1(c2ccccc2)CCN(CCC[C@]2(c3ccc(Cl)c(Cl)c3)CCCN(C(=O)c3ccccc3)C2)CC1`, the call in [1], in test [2], in test [3], in test [5], in test [16] and in [11] was inactive. For the same compound, the AC50 in [4] was 20 µM (active); in [15], 23.6 µM (active); in [6] it was 19.7 µM (active); in test [8], 18.1 µM (active); in test [9] it was 23.1 µM (active); in test [10], 23.4 µM (active). For the same compound, the values for the half-maximal activity concentration (AC50) in [12], in [13] and in test [14] were 20.5 µM (active), 22.2 µM (active) and 20.3 µM (active), respectively.
For `CC(COCC(C)OC(=O)c1ccccc1)OC(=O)c1ccccc1` (stereo not drawn), the outcome in test [1], in [2], in [3], in [4], in test [15] and in [5] was inactive. In addition, the outcome in test [6], in [17], in test [18], in [8], in test [9] and in test [10] was inactive. Besides, the compound was called inactive in [19], in test [11], in [12], in [13] and in [14].
For `Cc1cc(SC2=C(O)C[C@@](CCc3ccc(N)cc3)(C(C)C)OC2=O)c(C(C)(C)C)cc1CO`, the result in [1], in test [3], in test [6], in test [8], in [9] and in [10] was inactive. Besides, the compound was classed as inactive in test [11] and in test [14]. Further, the AC50 in [2] is 0.572 µM (active); in [4], 2.89 µM (active); in test [15], 0.972 µM (active); in test [5], 3.03 µM (active); in test [18] it was 0.344 µM (active); in test [19] it was 0.151 µM (active). For the same compound, the AC50 is 3.12 µM (active) in [12], 1.67 µM (active) in test [20] and 16.1 µM (active) in [13].

The values are drawn from PubChem BioAssay (EPA / NIEHS).
